Screening data deposited in PubChem by National Center for Advancing Translational Sciences (NCATS).
Sampled rows, rich in hits. Any-hit rate of the full collection: about 7.6%.
SW480 rereplic = induces DNA re-replication in SW480 colon adenocarcinoma cells | AID 624297 | SW480 DNA re-replication, Hoechst DNA content imaging, 48 h | hit rate 1.8% among 340,000 | Potency, µM (doses to about 46.1 µM), for inactives: at the top dose re-replication activation, usual class: activators; further: potency means the concentration at half of the fitted maximal effect; % of control where 0% means no effect; nearly all actives have a fitted effect of over 55% in size
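Image-based read-out: total Hoechst fluorescence of nuclei (405 nm excitation, 500-530 nm emission), with hits raising the fraction of high-intensity nuclei. SW480 colon cells incubated 48 hr with compounds at 37 C.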
KB-3-1 tox = kills parental KB-3-1 adenocarcinoma cells; KB-3-1 viability, CellTiter-Glo ATP luminescence, 72 h; Potency, µM (top dose mostly 46.1 µM), most hits filed as cytotoxic; hit rate 1.4% among 400,000; AID 1347075; further: potency means the concentration at half of the fitted maximal effect; on the % scale 0 is the no-effect control and ±100 the full control effect; nearly all actives have a fitted effect of over 60% in size
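Luminescent ATP read-out (CellTiter-Glo) measures survival of drug-naive KB-3-1 cells after 72 h compound exposure at 37 °C. Titration series was screened from lowest to highest concentration, with DMSO vehicle plates as background controls.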
KB-V1 cytotox = kills drug-selected multidrug resistant KB-V1 cells | KB-V1 MDR cells viability, CellTiter-Glo, 72 h | Potency, µM (series often up to 46.1 µM), actives largely listed as cytotoxic | hit rate 3.4% among 400,000 | AID 1347076; further: potency means the concentration at half of the fitted maximal effect; on the % scale 0 is the no-effect control and ±100 the full control effect; nearly all actives have a fitted effect of over 60% in size
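Luminescent ATP read-out (CellTiter-Glo, 10 min) measures survival of drug-selected KB-V1 MDR cells after 72 h, 37 degrees C compound exposure. Medium: phenol-red-free DMEM, 10% FBS. Values from fitted concentration-response curves.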
KCNH2 WT inh = blocks the wildtype human KCNH2 potassium channel | Q12809 | U2OS, BacMam KCNH2, thallium flux FluxOr; stronger effect = lower value | activity change, % at 1.84 µM | hit rate 0.37% among 340,000 | AID 720551;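 active means maximum activity change below -70%; inconclusive means maximum activity change between -70% and -50%; inactive means maximum activity change above -50%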; further: on the % scale 0 is the no-effect control and ±100 the full control effect
Target sequence (Q12809 whole entry, looked up): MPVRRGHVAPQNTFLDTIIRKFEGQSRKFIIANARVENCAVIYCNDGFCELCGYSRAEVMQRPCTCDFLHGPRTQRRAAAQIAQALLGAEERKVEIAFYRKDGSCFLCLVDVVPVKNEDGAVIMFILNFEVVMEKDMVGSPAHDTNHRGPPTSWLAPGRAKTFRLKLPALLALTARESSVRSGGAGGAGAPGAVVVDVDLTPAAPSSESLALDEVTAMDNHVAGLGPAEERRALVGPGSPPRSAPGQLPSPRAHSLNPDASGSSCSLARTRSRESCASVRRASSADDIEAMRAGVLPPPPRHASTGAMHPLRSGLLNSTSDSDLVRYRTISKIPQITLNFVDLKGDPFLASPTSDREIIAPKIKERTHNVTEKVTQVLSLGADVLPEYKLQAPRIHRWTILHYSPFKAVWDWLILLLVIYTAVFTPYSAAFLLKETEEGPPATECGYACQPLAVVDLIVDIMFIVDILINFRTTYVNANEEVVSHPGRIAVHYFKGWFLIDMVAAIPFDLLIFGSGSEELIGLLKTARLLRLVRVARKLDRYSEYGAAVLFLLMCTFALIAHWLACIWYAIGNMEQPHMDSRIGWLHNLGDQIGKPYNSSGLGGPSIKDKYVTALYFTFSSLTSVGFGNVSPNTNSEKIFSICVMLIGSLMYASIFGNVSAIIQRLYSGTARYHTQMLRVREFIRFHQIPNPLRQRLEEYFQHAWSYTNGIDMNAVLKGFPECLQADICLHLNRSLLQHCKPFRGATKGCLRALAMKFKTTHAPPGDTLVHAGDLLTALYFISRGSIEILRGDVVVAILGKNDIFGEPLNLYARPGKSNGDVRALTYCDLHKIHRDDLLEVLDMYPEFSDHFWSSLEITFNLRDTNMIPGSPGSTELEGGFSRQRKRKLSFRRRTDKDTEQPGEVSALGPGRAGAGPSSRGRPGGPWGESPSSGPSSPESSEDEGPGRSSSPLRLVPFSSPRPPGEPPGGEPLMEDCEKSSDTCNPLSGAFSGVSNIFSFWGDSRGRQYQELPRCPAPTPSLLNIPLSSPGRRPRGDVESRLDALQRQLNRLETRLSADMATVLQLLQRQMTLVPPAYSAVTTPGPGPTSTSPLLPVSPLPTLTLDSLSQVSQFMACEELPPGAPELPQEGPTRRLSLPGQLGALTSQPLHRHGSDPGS
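U2OS cells transduced with wild-type KCNH2 virus are loaded with FluxOr dye for 45 min, and thallium flux is measured in kinetic reads before and after stimulation buffer. Rate constants are normalized to DMSO controls.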
KCNH2 3.1 inh = inhibitors of human KCNH2 3.1 potassium channel isoform; U2OS KCNH2 3.1, thallium flux FluxOr; stronger effect = lower value; hit rate 0.95% among 340,000; activity change, % (tested at about 1.8 µM);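 active means maximum activity change below -70%; inconclusive means maximum activity change from -70% to -50%; inactive means maximum activity change above -50%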;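 further: thallium influx rate constant from kinetic fluorescence after stimulation buffer; on the % scale 0 is the no-effect control and ±100 the full control effect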
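We transduce U2OS cells with the mutant 3.1 virus, culture them overnight, load FluxOr with Red40 quencher for 45 min, then add stimulation buffer and read kinetically for 2 min to derive a normalized rate constant.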
MCF10A rerep = induces DNA re-replication in MCF 10a normal breast cells; MCF 10A DNA re-replication, Hoechst nuclear intensity, 48 h; Potency, µM (doses to about 46.1 µM), for the others: at the highest dose activity, positive = re-replication, hits mostly activators; hit rate 2.9% among 350,000; further: potency means the concentration at half of the fitted maximal effect; % of control where 0% means no effect; nearly all actives have a fitted effect of over 50% in size
Starred values were filed as active, the others as inactive; i = inactive; ? = inconclusive; · = no result given; [ ] = dose if it differs, or a comment. Unless noted, the call rests on the fitted dose curve; in most records, active means well fitted curve in the direction sought with a large enough effect; inconclusive means small, poorly fitted or top-dose-only effect, or another doubt; inactive means no such curve, though single readings can be large; an effect the other way counts as inactive or inconclusive.

SMILES | SW480 rereplic | KB-3-1 tox | KB-V1 cytotox | KCNH2 WT inh | KCNH2 3.1 inh | MCF10A rerep
CC(C)CNC(=O)c1ccc(NC(=O)c2ccccc2[N+](=O)[O-])cc1 | -53% | i | i | 0 | 4 | -38%
O=C(COc1coc(CN2CCN(c3ccc(F)cc3)CC2)cc1=O)NC1CCCC1 | -5% | i | i | 5 | -23 | 2%
COc1ccc(/C=N\NC(=O)c2c(C)nc3ccc(Br)cn23)cc1 | 2.3µM* | ? | ? | -2 | -14 | ?
Cc1cccc(-c2cc3c(nn2)-c2ccccc2C3=O)c1 | ? | ? | i | -8 | 5 | ?
O=C(O)CNc1nc(-c2ccccc2)nc2c1oc1ccccc12 | 1% | i | ? | 1 | -10 | 7%
CC1CCN(S(=O)(=O)N2CCC(C(=O)NCCC3=CCCCC3)CC2)CC1 | -1% | i | i | -6 | 6 | 9%
Cc1cc(S(=O)(=O)NC(C)C)ccc1OCC(=O)NCc1ccccc1 | -2% | i | i | 2 | 14 | -5%
Cc1ccc(-c2cc(-c3ccc4c(c3)OCO4)c(C#N)c(N)n2)o1 | 21µM* | i | i | 11 | -10 | 21µM*
Nc1nc(-c2ccc3c(c2)CCC(=O)N3)cs1 | -2% | 5.2µM* | 3.7µM* | 0 | -21 | 6%
Cc1cccc(-n2nnnc2S(C)(=O)=O)c1 | · | i | ? | · | · | ·
O=C(c1ccco1)N1CCN(C(=O)C(Sc2ccccc2)c2ccccc2)CC1 (stereo not given) | -4% | ? | 21µM* | 2 | 11 | ?
COc1ccc(C(=O)OCC(=O)NCCN2C(=O)CSC2=O)cc1[N+](=O)[O-] | -1% | i | i | -1 | 11 | 0%
CC(C)N1CCc2c(sc(NC(=O)c3ccc(S(=O)(=O)N4CCc5ccccc54)cc3)c2C(N)=O)C1 | 3% | 21µM* | ? | 10 | ? | ?
COc1ccc(Cn2c(CCC(=O)Nc3ccccc3)nc3cccnc32)cc1 | -1% | i | i | 2 | 1 | 29%
Cc1ccc(S(=O)(=O)N2CCN(C(=O)C3COc4ccccc4O3)CC2)cc1C (stereo not given) | 1% | i | 9.2µM* | -20 | 8 | 12%
CCCc1cc(-c2ccc(O)c(OCC)c2)c(C#N)c(N)n1 | 3% | ? | ? | 7 | -3 | 1%
Cc1c(Cl)ccc2c(C(O)CBr)cc(-c3ccccc3)nc12 (stereo not given) | ? | i | i | 1 | 23 | 21µM*
CCc1ccc(NC(=O)CSc2nc3ccccc3c(=O)n2CCC(=O)NC2CCCCC2)cc1 | · | i | i | · | · | ·
COC(=O)c1c(NC(=O)/C=C/C(=O)O)sc(C)c1-c1ccc(C(C)C)cc1 | 15µM* | 21µM* | ? | -7 | 16 | 3.3µM*
NC(=O)c1ccc(N2CCN(S(=O)(=O)c3ccccc3)CC2)c([N+](=O)[O-])c1 | -4% | 18µM* | 9.2µM* | 23 | -22 | 35%
CCS(=O)(=O)c1ccc(C=NNc2nc3ccccc3o2)cc1 | -3% | i | 18µM* | -5 | · | 2%
Cc1cnccc1/C=C/c1ccc(N)cc1 | · | i | i | · | · | ·
CCOC(=O)N1CCN(c2ccc(S(=O)(=O)N3CCOCC3)cn2)CC1 | -10% | · | · | -22 | 1 | ?
O=C(Nc1nnc([C@H]2C[C@H](O)[C@@H](CO)O2)s1)Nc1cccc2c1CCCC2 | · | i | i | · | · | ·
Cc1cccc(NC(=O)c2sc(-n3nc(C)c(CCC(C)C)c3C)nc2C)c1C | · | i | i | · | · | ·
SMILES | SW480 rereplic | KB-3-1 tox | KB-V1 cytotox | KCNH2 WT inh | KCNH2 3.1 inh | MCF10A rerep
COCCN(C(=O)COC(=O)Cc1cccc(OC)c1)c1c(N)n(CC(C)C)c(=O)[nH]c1=O | -1% | i | i | -15 | 10 | -3%
O=C(CSc1nnnn1-c1ccc2c(c1)OCO2)NCc1ccccc1 | 16µM* | 7.3µM* | 12µM* | 5 | -13 | 26%
COc1ccc(Cc2c(-c3cccc(Cl)c3)nc3c(C)cc(Br)cn23)c(C)c1 | · | ? | i | · | · | ·
COc1cc(/C=C2\SC(=O)NC2=O)ccc1Oc1ccc([N+](=O)[O-])cc1[N+](=O)[O-] | 21% | i | i | -6 | -6 | 21µM*
COC(=O)C1=C(N)N(c2ccccc2F)C2=C(C(=O)CC(C)(C)C2)C1c1ccc(OC)c(OC)c1 (stereo not given) | ? | ? | 4.6µM* | -4 | -1 | 5%
CCOC(=O)c1c(-c2ccc(C)cc2)csc1NC(=O)c1cc2ccccc2oc1=O | -36% | i | i | 0 | -122* | -1%
COc1ccc(CCNC(=O)c2c(C)nn(-c3ccc(F)cc3)c2-n2cccc2)cc1OC | · | 5.8µM* | 5.2µM* | · | · | ·
O=C(Nc1nnc(Cc2ccccc2)s1)Nc1ccccc1F | -14% | i | i | -6 | 18 | 13%
Cc1ccc(S(=O)(=O)N(C)[C@H]2C[C@H]3c4[nH]c5ccccc5c4CCN3C[C@H]2[C@H](C)O)cc1 | · | i | i | · | · | ·
COc1ccc(CCN2C(=O)c3cccc4c(C(=O)N5CCCCC5)ccc(c34)C2=O)cc1OC | -1% | i | 2.9µM* | 8 | -9 | ?
CCOc1ccccc1NC(=O)CSc1nc2ccccc2nc1N1CCOCC1 | 0% | ? | i | -7 | -2 | 7%
CC(=O)c1sc2nc(-c3ccc(C)cc3)c3c(c2c1N)CCCC3 | 2.9µM* | i | 18µM* | 8 | 1 | 2.3µM*
COc1ccccc1Nc1nc(N)nc(CN2CCN(Cc3ccc4c(c3)OCO4)CC2)n1 | -49% | i | i | -49 | -110* | ?
Cc1ccc(Sc2ccc([N+](=O)[O-])cc2[N+](=O)[O-])nc1 | ? | ? | i | -13 | -4 | ?
CC(C)NS(=O)(=O)c1ccc(NC(=S)NC(=O)c2ccc(-c3ccccc3)cc2)cc1 | ? | ? | i | 1 | -75* | ?
NC(=S)NNC(=O)[C@@H]1CCCC[C@@H]1C(=O)O | 0.52µM* | i | i | 16 | 15 | -8%
C=CCn1c(NC(=O)c2ccc(Br)o2)c(S(=O)(=O)c2ccccc2)c2nc3ccccc3nc21 | 17% | i | ? | -1 | -4 | 12µM*
Cc1nnc(NC(=O)CSc2nc(C(C)C)nc3ccccc23)s1 | ? | i | ? | -6 | -5 | 2%
CCc1nnc(NC(=O)CN2CCN(Cc3ccccc3C)CC2)s1 | 4% | i | i | 1 | -10 | 1%
O=C(CNC(=O)C1COc2ccccc2O1)Nc1cc(Cl)ccc1Cl (stereo not given) | -3% | i | ? | 0 | 7 | 8%
O=C(c1ccco1)N1CCN(Cc2ccc(Cl)cc2)CC1 | -1% | i | i | -10 | 31 | -1%
CCC(C)n1ncn(-c2ccc(N3CCN(c4ccc(OCC5COC(Cn6cncn6)(c6ccc(Cl)cc6Cl)O5)cc4)CC3)cc2)c1=O (stereo not given) | ? | i | ? | -2 | -26 | ?
